TDP1 cell noCPT: qHTS for Inhibitors of human tyrosyl-DNA phosphodiesterase 1 (TDP1): qHTS in cells in absence of CPT; DT40 Tdp1-/- hTDP1 cells, no CPT, ATP luminescence, 48 h; 15% of 420,000 active; Potency, µM (series often up to 46.2 µM), for the others: top-dose activity change, negative = growth inhibition, most hits filed as inhibitors; note: potency is the fitted concentration of half-maximal effect; nearly all actives have a fitted effect of over 55% in size
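Seeded 400 DT40-hTDP1 cells/well (vehicle DMSO, no 20 nM CPT); pinned compounds; ≥48 hr at 37 °C; CellTiter-Glo luminescence as viability measure.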
HT1080 IDH1KD tx: qHTS for induction of synthetic lethality in tumor cells producing 2HG: qHTS for the HT-1080-IDH1KD cell line; Potency, µM (series often up to 46.1 µM), for inactives: at the top dose activity, negative = toxicity, actives largely listed as cytotoxic; 2% of 360,000 active; HT-1080 IDH1 knockdown viability, ATP luminescence, 48 h; AID 686971, 2013;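 note: potency is the fitted concentration of half-maximal effect; 0% = DMSO wells and -100% = cell-free medium wells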
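After a 2 h attachment period, IDH1KD HT-1080 cells took pin-transferred compound for 48 h at 37 °C; ATP-based luminescence after 10 min room-temperature reagent incubation reported viability.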
DT40 TDP1 CPT: qHTS for Inhibitors of human tyrosyl-DNA phosphodiesterase 1 (TDP1): qHTS in cells in presence of CPT; chicken DT40 Tdp1-/-;hTDP1 cells + 20 nM CPT, ATP luminescence, 48 h; AID 686979, 2013; Potency, µM (doses to about 46.2 µM), for inactives: top-dose activity change, negative = growth inhibition, most hits filed as inhibitors; 12% of 420,000 active; note: potency is the fitted concentration of half-maximal effect; nearly all actives have a fitted effect of over 55% in size
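Chicken DT40 Tdp1-/- cells stably complemented with human TDP1 were seeded at 400 cells/well in medium containing 20 nM camptothecin, exposed to pin-transferred compounds, and grown at 37 °C for at least 48 hr. Viability was read as ATP luminescence.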
IL-1B inflam inh: qHTS for Inhibitors of Inflammasome Signaling: IL-1-beta AlphaLISA Primary Screen. THP-1 LPS/ATP IL-1B secretion, AlphaLISA, 16 h; active compounds read low. activity change, % at 57.5 µM. 4.7% of 360,000 active; in the data active = activity change below about -50%; inconclusive = mostly about -30% to -49%
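THP-1 cells pretreated 1 hr with compounds (up to 57.5 uM final), then stimulated with LPS (250 ng/mL final) plus ATP (1.25 mM final); secreted IL-1B measured by AlphaLISA after 16 hr, decreased signal indicating inhibition.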
HT1080-NT tox: qHTS for induction of synthetic lethality in tumor cells producing 2HG: qHTS for the HT-1080-NT fibrosarcoma cell line. HT-1080-NT fibrosarcoma viability, CellTiter-Glo ATP luminescence, 48 h. Potency, µM (top dose mostly 46.1 µM), for the others: at the top dose activity, negative = less viability, hits mostly cytotoxic. 1.6% of 360,000 active. AID 686970, 2013;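 note: NT is the 2HG producing partner of a matched IDH1 knockdown line; potency is the fitted concentration of half-maximal effect; 0% = DMSO-treated cells and -100% = media-only wells without cells; nearly all actives have a fitted effect of over 55% in size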
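Read-out is CellTiter-Glo luminescence after 10 minutes at room temperature, following 48 hours' compound treatment of HT-1080-NT cells (750 cells/well, RPMI, 5% FBS, 37 degrees C).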
ALOX12 inh: Primary qHTS assay for inhibitors of human arachidonate 12S-lipoxygenase (ALOX12): Round 2; 1.1% of 580,000 active; Potency, µM (top dose mostly 108 µM), inactives show at the top dose activity change, negative = inhibition, actives largely listed as inhibitors; purified 12hLO, xylenol orange hydroperoxide absorbance; note: potency is the fitted concentration of half-maximal effect
Target sequence (P18054 whole entry, looked up): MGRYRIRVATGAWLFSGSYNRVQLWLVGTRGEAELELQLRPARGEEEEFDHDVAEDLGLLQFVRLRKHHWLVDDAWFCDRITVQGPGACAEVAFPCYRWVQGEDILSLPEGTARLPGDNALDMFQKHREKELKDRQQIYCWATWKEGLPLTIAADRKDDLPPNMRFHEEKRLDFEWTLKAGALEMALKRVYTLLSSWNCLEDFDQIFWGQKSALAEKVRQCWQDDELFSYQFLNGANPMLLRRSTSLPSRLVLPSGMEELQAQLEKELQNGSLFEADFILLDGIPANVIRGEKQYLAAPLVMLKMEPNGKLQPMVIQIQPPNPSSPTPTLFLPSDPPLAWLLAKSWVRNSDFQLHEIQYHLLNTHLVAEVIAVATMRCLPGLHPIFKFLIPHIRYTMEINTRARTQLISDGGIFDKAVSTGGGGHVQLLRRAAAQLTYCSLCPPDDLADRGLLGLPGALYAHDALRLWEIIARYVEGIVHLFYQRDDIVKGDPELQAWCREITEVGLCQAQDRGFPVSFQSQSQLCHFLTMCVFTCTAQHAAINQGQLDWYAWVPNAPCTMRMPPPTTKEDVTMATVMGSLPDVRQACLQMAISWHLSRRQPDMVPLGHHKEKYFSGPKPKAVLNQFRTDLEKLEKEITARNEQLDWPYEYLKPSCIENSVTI
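Purified human 12hLO at 150 nM in 25 mM Hepes, 0.01% Triton X-100, pH 7.0, preincubated 15 min at room temperature with compound. Reaction started with 40 uM arachidonic acid, 30 min at room temperature. Hydroperoxide measured by Fe-xylenol orange, 573/405 nm absorbance ratio.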
Starred values were filed as active, the others as inactive; i = inactive; ? = inconclusive; · = no result shown; [ ] = remark or other dose. This excerpt belongs to a sample that is enriched for hits. Unless noted, calls come from the whole dose curve; as a rule, active = well fitted curve in the direction sought with a large enough effect; inconclusive = small, poorly fitted or top-dose-only effect, or another doubt; inactive = no such curve, though single readings can be large; an effect the other way counts as inactive or inconclusive. Unless noted, % is set by controls: 0 for no effect and ±100 for the full control effect.

SMILES	TDP1 cell noCPT	HT1080 IDH1KD tx	DT40 TDP1 CPT	IL-1B inflam inh	HT1080-NT tox	ALOX12 inh
CCOC(=O)C1CCN(c2c(C(=O)c3ccc(OC)cc3)cnc3ccccc23)CC1	16µM*	·	21µM*	·	·	-29%
CCOc1cccc(C(=O)Nc2ccc(NC(=O)c3cc4ccccc4o3)c(OC)c2)c1	?	-12%	?	-1	?	29%
COC(=O)c1c(NC(=O)c2ccc(S(=O)(=O)N3CCCCC3)cc2)sc2c1CCN(C)C2	4.6µM*	·	4.6µM*	·	·	?
c1ccc(OCCCCn2cnc3ccccc32)cc1	18µM*	?	?	-20	-5%	i
Cc1ccc(N(C(=O)Cn2nnc(-c3ccccc3F)n2)C(C(=O)NC2CCCC2)c2ccncc2)cc1 (configuration not stated)	?	0%	?	-1	-1%	11%
Clc1ccc(-c2nc(N3CCCC3)c3ccccc3n2)cc1	·	·	·	·	·	12%
COc1cc2cc(C(=O)NCC(=O)Nc3ncc(C)s3)n(C)c2c(OC)c1OC	·	·	·	·	·	-14%
COc1cccc(N2CCN(C(=O)Cn3ncc4c3-c3ccccc3OC4)CC2)c1	23µM*	·	-24%	·	·	-1%
COc1ccc(N2C(=O)CSC2c2ccccc2F)c(OC)c1 (configuration not stated)	-35%	-9%	-20%	-18	5%	0%
O=C1NC(Cc2ccc(O)cc2)c2nc3cc(F)ccc3c(=O)n2-c2cc3ccccc3cc21 (configuration not stated)	7.3µM*	18µM*	?	?	15µM*	0%
Cc1cccc(NC(C)C(=O)Nc2sccc2C#N)c1C (configuration not stated)	·	·	·	·	·	-23%
CCOc1ccc(CCNC(=O)Cn2ccc3cc(S(=O)(=O)N4CCCCCC4)ccc32)cc1	13µM*	·	21µM*	·	·	-20%
O=c1c2cc3c(cc2[nH]c(=S)n1C1CCN(Cc2ccccc2)CC1)OCO3	?	9%	26µM*	13	-6%	-9%
NS(=O)(=O)c1ccc(N/N=C/c2cn(-c3ccccc3)nc2-c2ccccc2)c([N+](=O)[O-])c1	12µM*	-14%	4.1µM*	-78*	-9%	?
O=C(CCC1CCCN(S(=O)(=O)c2ccccc2)C1)N1CCCCC1 (configuration not stated)	·	·	·	·	·	7%
Cc1ccccc1OCc1nc2c3cnn(-c4cccc(F)c4)c3ncn2n1	?	·	?	·	·	-25%
Cc1cc(O)ccc1Nc1nc(-c2cccs2)cs1	-6%	?	-5%	-84*	-22%	?
COc1ccc(C2N(c3ccc(Cl)cc3)N=C(C(C)=O)N(C)N2C(C)=O)cc1 (configuration not stated)	?	?	-14%	-58*	?	-59%
COc1ccc([C@H]2CC(=O)C[C@@H](CCn3nnc4ccccc43)O2)cc1	-28%	4%	-1%	19	3%	-6%
Cc1ccccc1OCC(O)CN1CCN(CC(O)COc2ccccc2C)C(C)C1 (configuration not stated)	16µM*	?	?	-63*	26µM*	-7%
Cc1ccc(Cn2c(C(C)NC(=O)c3ccccc3)nc3ccccc32)cc1 (configuration not stated)	6.5µM*	·	?	·	·	?
O=C1C(C2=NC(c3ccccn3)C3C(=O)N(c4ccccc4)C(=O)C23)=C(O)c2ccccc21 (configuration not stated)	-17%	-14%	-10%	5	1%	-1%
COc1ccc(OC)c(NC(=O)c2cccc(N3C(=O)C4C5C=CC(C6CC56)C4C3=O)c2)c1 (configuration not stated)	12µM*	-5%	16µM*	-3	?	3%
COc1ccccc1CN(Cc1ccccc1C)C(=O)[C@H]1CCC[C@H](O)C1	·	·	·	·	·	27%
CCc1nn2c(ncc3c(=O)n(-c4n[nH]c(C)n4)ccc32)c1-c1ccccc1	·	·	·	·	·	-5%
SMILES	TDP1 cell noCPT	HT1080 IDH1KD tx	DT40 TDP1 CPT	IL-1B inflam inh	HT1080-NT tox	ALOX12 inh
Cc1cccc(C(=O)Nc2cccc(OCc3cc(=O)n4cccc(C)c4n3)c2)c1	-6%	·	9%	·	·	-7%
O=C(COc1ccc2oc3c(c2c1)CCCC3)Nc1cccc(Br)c1	21µM*	·	?	·	·	-13%
COc1cccc(NC(=O)c2cc(-c3ccco3)nc3ccccc23)c1	?	-1%	-14%	-12	0%	?
O=C(NC1CCCC1)c1cn(C2CCN(C(=O)c3cccnc3)CC2)nn1	·	·	·	·	·	15%
NCc1cccc(OCc2ccccc2)c1	·	·	·	·	·	31%
Cc1nc(NCc2ccccn2)c2ccccc2n1	10µM*	-11%	13µM*	-9	?	?
CCCCNC(=O)CCc1c(C)nc2c(c(C)nn2-c2ccccc2)c1C	18µM*	-1%	18µM*	-10	2%	0%
CCCCNC(=O)C1(NC(=O)Nc2ccc(C)cc2)CCCCC1	?	?	7.3µM*	-2	4%	2%
Cc1ccc(Cn2cc(CCC(=O)NCC(C)c3ccccc3)c3ccccc32)cc1 (configuration not stated)	16µM*	·	?	·	·	?
CC(=O)c1ccc(NC(=O)C[n+]2cccc(C)c2)cc1	-4%	1%	8%	-6	3%	326%
CSc1nnc(N2C(=O)C(O)=C(C(=O)c3ccco3)C2c2ccc(F)cc2)s1 (configuration not stated)	2%	-2%	22%	-8	3%	?
CC(C)(C)c1ccc(OCCCC(=O)NNC(=O)c2ccccc2O)cc1	18µM*	?	?	55	?	?
Cc1nc(CC2CCN(C(=O)Nc3ccc4c(c3)OCCO4)CC2)n[nH]1	·	·	·	·	·	30%
COc1ccc(-c2[nH]ncc2CN)cc1	·	·	·	·	·	-1%
COc1ccc(OC)c(N=Nc2c(O)c3ccccc3[nH]c2=O)c1	18µM*	?	15µM*	11	-29%	-1%
CCN(CC)c1ccc(NC(=O)C2=CCN(S(=O)(=O)c3ccc(F)cc3)CC2)c(C)c1	18µM*	-25%	18µM*	3	-16%	-22%
CCN1CCN(C(=O)c2ccccc2Nc2ccc(SC(F)F)cc2)CC1	-22%	-9%	-9%	?	-11%	?

Assay outcomes as filed in PubChem.
